Results: PubChem BioAssay (NCI)
“And” between values parts separate entries of the source, which are not always exact repeats. Equal values may be shown once. About 83,000 compounds went through this panel and 20% of them were active in at least one assay; those are over-represented in the sample as a whole.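 The endpoint reported here, percent growth, reads 100 for growth as untreated, 0 for no net growth and -100 for all cells dead.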 The source made the active and inactive calls. The calls were made as follows: active = growth percent below 10; inactive = the rest.

Legend:
Assay in all cases: NCI-60 one-dose screen, 48 h (100 = growth as untreated, 0 = no growth, -100 = all killed)
Details in all cases: 10 µM unless noted
T-47D breast = tested on: T-47D breast
BT-549 breast = tested on: BT-549 breast
MDA-MB-435 melanoma = tested on: MDA-MB-435 melanoma
SW-620 colon = tested on: SW-620 colon
MCF7 breast = tested on: MCF7 breast
HCT-116 colon = tested on: HCT-116 colon
HCC-2998 colon = tested on: HCC-2998 colon
KM12 colon = tested on: KM12 colon

Row | SMILES | growth (T-47D breast) | growth (BT-549 breast) | growth (MDA-MB-435 melanoma) | growth (SW-620 colon) | growth (MCF7 breast) | growth (HCT-116 colon) | growth (HCC-2998 colon) | growth (KM12 colon)
1 | CCNC(=O)Nc1ncccc1OCc1ccc(F)cc1 | 90.3% (inactive) | 114% (inactive) | 101% (inactive) | 104% (inactive) | 84% (inactive) | 97.9% (inactive) | 91.2% (inactive) | 88.1% (inactive)
2 | COc1cc(/C=C2\CCC/C(=C\c3cc(CN4CCCC4)c(O)c(OC)c3)C2=O)cc(CN2CCCC2)c1O | 95.9% (inactive) | 49.2% (inactive) | 8.88% (active) | 25.8% (inactive) | 14.3% (inactive) | -34.5% (active) | 52.3% (inactive) | 11.9% (inactive)
3 | COCCOc1cc2ncnc(N3CCN(S(=O)(=O)c4ccccc4Cl)CC3)c2cc1OCCOC | 80.6% (inactive) | 89.5% (inactive) | 10.5% (inactive) | 79.9% (inactive) | 49.3% (inactive) | 89.7% (inactive) | 79.6% (inactive) | 69.7% (inactive)
4 | N#Cc1ccccc1-c1ccc(Cn2c(-c3cscn3)nc3c(Cl)cccc32)cc1 | 56.3% (inactive) | 76.1% (inactive) | 90.1% (inactive) | 87.6% (inactive) | 64.2% (inactive) | 51.2% (inactive) | 93% (inactive) | 77.1% (inactive)
5 | CCN(CC)/C([O-])=c1\cccc\c1=C1\N=C(c2ccccc2)N=C1[n+]1ccc(-c2ccccc2)cc1 | 90.5% (inactive) | 93.3% (inactive) | 96.8% (inactive) | 91.6% (inactive) | 93% (inactive) | 97% (inactive) | 93.3% (inactive) | 96.3% (inactive)
6 | O=C(CCCCCCCCC(=O)N/N=C\c1ccccc1O)N/N=C\c1ccccc1O | 18.1% (inactive) | 26.9% (inactive) | 33.8% (inactive) | 30.2% (inactive) | 16.9% (inactive) | 13% (inactive) | 44.8% (inactive) | 26.5% (inactive)
7 | COc1cc2ncnc(Nc3ccc(F)c(Cl)c3)c2cc1OCC(=O)N1CCCCC1 | 43.6% (inactive) | 94.4% (inactive) | 95.3% (inactive) | 104% (inactive) | 82.6% (inactive) | 79.6% (inactive) | 92.7% (inactive) | 95.4% (inactive)
8 | O=c1oc2c(Br)cc(Br)cc2cc1-c1cc(-c2ccc(-c3cc(-c4cc5cc(Br)cc(Br)c5oc4=O)nc(-c4cc5cc(Br)cc(Br)c5oc4=O)c3)cc2)cc(-c2cc3cc(Br)cc(Br)c3oc2=O)n1 | 98.9% (inactive) | 112% (inactive) | 114% (inactive) | 100% (inactive) | 98% (inactive) | 99.3% (inactive) | 102% (inactive) | 96.1% (inactive)
9 | CN(C)CCCn1c2c(c3ccc(N4CCNCC4)cc3c1=O)C(=O)c1ccccc1-2 | 44% (inactive) | 54.2% (inactive) | 20% (inactive) | -21.6% (active) | -28.2% (active) | -89.1% (active) | -68.9% (active) | -32.1% (active)
10 | COc1ccccc1/C=C/C(=O)/C=C/c1ccccc1OC | -41.1% (active) and 4.16% (active) | -51.9% (active) and -30.6% (active) | -30.8% (active) | -27.1% (active) and -20% (active) | 5.62% (active) and 17.9% (inactive) | -81.7% (active) and -87.1% (active) | -84% (active) and 2.03% (active) | -60% (active) and -45.2% (active)
11 | COC(=O)N/N=C/c1c[n+]([O-])c2ccccc2[n+]1[O-] | 20.4% (inactive) | 108% (inactive) | 96.4% (inactive) | 103% (inactive) | 93.6% (inactive) | 104% (inactive) | 104% (inactive) | 103% (inactive)
12 | Cc1cc(N2CCCCC2)nc(NCc2cc(Nc3ccnc4cc(Cl)ccc34)ccc2F)n1 | -60.6% (active) | 15.5% (inactive) | -86.7% (active) | -19.2% (active) | -37.5% (active) | -62.8% (active) | -16% (active) | 7.38% (active)
13 | Fc1ccc(NC(c2ccc(F)cc2)C2CCN(CCCCc3ccccc3)CC2)cc1 (centres undefined) | 22.4% (inactive) | 61.1% (inactive) | 43.8% (inactive) | 12.7% (inactive) | 5.18% (active) | -55.4% (active) | 16.3% (inactive) | 29.9% (inactive)
